sEH act = soluble epoxide hydrolase activators, primary screen, biochemical, human sEH | AID 717, 2007 | 0.04% of 91,000 active | activation, % at 2 µM | purified human sEH enzymatic activity, activator screen; in the data active = activation above about 37%
PLK1 kinase inh = human PLK1 kinase inhibitors, primary screen, biochemical, TR-FRET | inhibition, % at 10 µM | 0.53% of 97,000 active | Serine/threonine-protein kinase PLK1 (Homo sapiens), P53350 | recombinant PLK1 kinase, TR-FRET peptide phosphorylation;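 active = inhibition of 50% or more in the single-concentration screen; inactive = inhibition below 50%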
EphB4 ephrin blk = EphB4-ephrin-B2 interaction antagonists, primary screen, biochemical, TNYL-RAW peptide probe, fluorescence polarization; Ephrin type-B receptor 4 (Homo sapiens), P54760; EphB4 LBD / TNYL-RAW-Alexa532 peptide; inhibition, % at 7 µM; 0.15% of 97,000 active; AID 720, 2007;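 active = inhibition above the screen-wide mean inhibition plus 3 SD, cut at about 15% in these data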
PLK1 PBD inh = Plk1 polo box domain binding inhibitors, primary screen, biochemical, fluorescence polarization | inhibition, %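 (tested at about 20 µM)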 | Plk1 PBD phosphopeptide binding | 0.13% of 97,000 active | Serine/threonine-protein kinase PLK1 (Homo sapiens), P53350 | AID 693, 2007; in the data active = inhibition above about 34%, passing the limit was not always enough
sEH inh = soluble epoxide hydrolase inhibitors, primary screen, biochemical, human sEH | 0.34% of 91,000 active | Bifunctional epoxide hydrolase 2 (Homo sapiens), P34913 | recombinant human sEH enzymatic activity assay | inhibition, % at 2 µM | AID 707, 2007; in the data active = inhibition above about 80%
PLK1 confirm = PLK1 kinase activity inhibitors, confirmation, biochemical, TR-FRET, duplicate runs; shares compounds with PLK1 kinase inh; recombinant PLK1 kinase, TR-FRET peptide phosphorylation; inhibition, % at 10 µM; 20% of 210 active; AID 744, 2007;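 active = inhibition at or above 50% in each of two repeat confirmation tests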
TR-FRET interf = compound interference with Plk1 assay readout, artefact control for Plk1 kinase inhibitor project, biochemical, TR-FRET, compound added post-reaction. shares compounds with PLK1 kinase inh. 210 tested, under 10 active. inhibition (interference), % at 10 µM;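 active = both duplicate runs show 50% or greater inhibition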
Numbers stand for hits; – = inactive; · = no result shown; [ ] = dose if it differs, or a comment. A selection: hits, their analogues and other compounds. The true share with any hit is near 1%.

SMILES	sEH act	PLK1 kinase inh	EphB4 ephrin blk	PLK1 PBD inh	sEH inh	others
Cc1cnc(N)c2c(=O)oc3ccccc3c12	·	52	–	–	·
O=C(Nc1ccc(OC(F)F)cc1)Nc1cccc(C(F)(F)F)c1	–	–	–	–	86
O=C(NCCC(c1ccccc1)c1ccccc1)c1ccc(Br)o1	–	–	–	–	97
COc1ccc(/C=N/NC(=O)CC(=O)NCc2cccnc2)cc1	–	–	–	–	–
Cc1c(OCc2ccc(C(=O)O)o2)ccc2c3c(c(=O)oc12)CCC3	–	–	–	–	–
COc1ccc(NC(=O)C2CCCN2C(=O)Nc2ccccc2)cc1OC (stereo unspecified)	–	–	–	–	–
CCn1c(SCC(=O)NCc2ccco2)nnc1-c1c[nH]c2ccccc12	–	–	–	–	–
COC(=O)[C@H](C)NC(=O)Nc1cccc(C(F)(F)F)c1	–	–	–	–	–
CCc1cccc(OCC(=O)Nc2ccc(S(=O)(=O)Nc3onc(C)c3C)cc2)c1	·	75	–	–	·	PLK1 confirm=–;TR-FRET interf=–
C=CCN1C(=O)C(Cc2ccc(OCC)cc2)S/C1=N\N=C\c1cccs1 (stereo unspecified)	–	–	–	–	–
COc1ccc(-c2cc(C(=O)O)c3c(C)nn(-c4ccccn4)c3n2)cc1	–	–	–	–	–
COc1ccc(-c2nnnn2CCc2ccccc2)cc1	–	–	–	–	–
O=C(COC(=O)Cn1c(C(F)(F)F)nc2ccccc21)Nc1ccc2c(c1)OCCO2	–	–	–	–	–
CC1CCCC(C)N1c1nnc(NC(=O)c2cc(-c3ccc(Br)cc3)on2)s1 (stereo unspecified)	·	–	–	–	·
Cc1scc(C(=O)N/N=C/c2ccc(OC(C)C)cc2)c1C	–	–	–	–	–
C=CCNC(=O)C1CC(=O)N(c2ccc(C)cc2)C1 (stereo unspecified)	·	59	–	–	·
CC(=O)N1CCc2cc(C(=O)CN3CCC(C)CC3)ccc21	·	82	–	–	·	PLK1 confirm=–;TR-FRET interf=–
O=C(O)C1C2C=CC(C2)C1C(=O)NCc1cccnc1 (stereo unspecified)	–	–	–	–	–
CC(=O)N1CCc2cc(C(=O)CN3CCN(C(=O)c4ccco4)CC3)ccc21	·	70	–	–	·	PLK1 confirm=–;TR-FRET interf=–
O=C(Nc1nc2n(n1)C(c1ccc(Cl)cc1)CC(c1ccc(Cl)cc1)N2)c1ccco1 (stereo unspecified)	–	–	21	–	–
C=CCSc1nnc(-c2c[nH]c3ccccc23)n1CC	·	61	–	–	·
COC(=O)c1ccc(COc2ccc3c(C)c(C)c(=O)oc3c2C)o1	–	–	22	–	–
O=C(NCCC1=CCCCC1)c1ccc(Cl)c(S(=O)(=O)N2CCOCC2)c1	–	–	–	–	94
O=C1c2ccccc2-c2onc3ccc(NCCCn4ccnc4)c1c23	–	68	107[fluorescence artefact?]	–	–
O=C(Nc1ccc(F)c(F)c1)NC1CCCCC1	–	–	–	–	90
SMILES	sEH act	PLK1 kinase inh	EphB4 ephrin blk	PLK1 PBD inh	sEH inh	others
CC(=O)N1CCc2cc(C(=O)CN3CCN(c4cccc(Cl)c4)CC3)ccc21	·	–	–	–	·
Cc1cc(NC(=O)CSc2cn(CCNC(=O)c3ccccc3)c3ccccc23)no1	–	–	–	–	–
CCn1c(SC(C)C(=O)OC)nnc1-c1c[nH]c2ccccc12 (stereo unspecified)	·	65	–	–	·
CCN(CC)S(=O)(=O)c1ccc(C(=O)OCCN2C(=O)CCC2=O)cc1	·	74	–	–	·	PLK1 confirm=–;TR-FRET interf=–
CCOC(=O)C(C)Sc1nnc(-c2c[nH]c3ccccc23)n1C (stereo unspecified)	–	–	–	–	–
Cc1cc2nc(-c3ccc(SCC(=O)N4CCc5ccccc54)nc3)[nH]c2cc1C	–	–	–	–	85
Cc1ccc(C)c(S(=O)(=O)NCC(=O)Nc2sc3c(c2C(N)=O)CCC(C)C3)c1 (stereo unspecified)	–	–	–	–	–
O=C(CSc1cn(CCNC(=O)c2ccccc2)c2ccccc12)NCc1ccco1	·	67	–	–	·
COc1ccc(-n2c(SC)nnc2-c2c[nH]c3ccccc23)cc1	·	55	–	–	·

High-throughput results as filed in PubChem BioAssay.
